Compound activity: PubChem, several laboratories
Only some compounds are listed: those with a hit (about 2.3% of all), similar ones and a draw of the others.
MCL1-BIM inh – MCL1-BIM-BH3 interaction inhibition (human); GST-MCL1 / FITC-Bim-BH3 fluorescence polarization; inhibition, % at 10.9 µM; Q07820; AID 2057; 0.68% of 320,000 active;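 active = inhibition above the mean inhibition of all tested compounds plus 3 SD, set per campaign, cut at about 40% in these data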;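 note: 0% = DMSO wells and 100% = unlabeled Bim-BH3 peptide control; higher means more loss of mP so more displacement of Bim peptide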
GLD-1 TGE inh – GLD-1-TGE RNA interaction inhibition (C. elegans) | Q17339 | purified GLD-1 + fluorescein TGE RNA, fluorescence polarization | inhibition, % at 5.96 µM | 0.44% of 320,000 active | AID 2280;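 active = percent inhibition above a per-plate cutoff, the plate mean of test compounds plus 3 SD, cut at about 30% in these data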;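 note: 0% = DMSO wells with GLD-1 and probe and 100% = wells lacking GLD-1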
Mcl1-Bid inh – disrupts binding of human Mcl-1 to Bid peptide; TR-FRET Mcl-1/Bid-Dy647 peptide binding, 1536-well; inhibition, % at 21.7 µM; 0.97% of 220,000 active; AID 1021;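 active = compounds that cut the binding signal by more than half at the single screening dose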;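 note: His-tagged Mcl-1 with europium anti-His antibody binding Bid BH3 peptide; 0% = Mcl-1 plus peptide wells and 100% = peptide-only wells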
Mcl1-Noxa inh – disrupts binding of human Mcl-1 to Noxa peptide; Q07820; TR-FRET Mcl-1/Noxa peptide binding, 2 h; inhibition, % at 21.7 µM; 1.5% of 220,000 active; AID 1022;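 active = compounds that cut the protein-peptide binding signal by more than 50% relative to plate controls in a single-dose test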;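 note: His-tagged Mcl-1 with rhodamine Noxa BH3 peptide and terbium anti-His antibody; 0% = Mcl-1 plus Noxa peptide wells and 100% = peptide-only wells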
Bim-Mcl-1 – disrupts Bim peptide binding to human Mcl-1. 0.1% of 190,000 active. Bead-based flow cytometry, Bim peptide-Mcl-1 binding. Q07820. AID 1009. inhibition, % at 10 µM; in the data active = inhibition above about 40%;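 note: 0% = no compound tracer wells and 100% = peptide blocker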
Bcl-xL primary – inhibitors of human Bcl-xL; 0.7% of 320,000 active; GST-Bcl-xL / FITC-Bim BH3 peptide fluorescence polarization; inhibition, % at 10.9 µM;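 active = inhibition above the mean of all tested compounds plus 3 SD, cutoff set per campaign, cut at about 30% in these data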;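 note: 0% = DMSO wells and 100% = unlabeled Bim-BH3 peptide competitor; inhibitors lower millipolarization by displacing the labeled peptide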
Target sequence (Q07817 whole entry, looked up): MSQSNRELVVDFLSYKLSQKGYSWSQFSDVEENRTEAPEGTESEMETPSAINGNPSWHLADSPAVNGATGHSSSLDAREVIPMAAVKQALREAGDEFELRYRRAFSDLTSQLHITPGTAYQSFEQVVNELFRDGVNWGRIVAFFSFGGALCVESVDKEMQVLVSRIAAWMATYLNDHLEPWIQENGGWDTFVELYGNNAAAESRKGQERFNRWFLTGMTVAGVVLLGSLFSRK
An asterisk follows results filed as active.

Screening O=C(CSCc1ccc(Cl)cc1)N/N=C/c1ccc(OCC(=O)Nc2ccccc2)cc1 returned MCL1-BIM inh 5, GLD-1 TGE inh 8, Mcl1-Bid inh 58*, Mcl1-Noxa inh 6, Bim-Mcl-1 3 and Bcl-xL primary 3.
`CC(=O)Nc1ccc(C2=NNC(=NCC3CCCO3)SC2)cc1` (centres undefined) gave MCL1-BIM inh 2, GLD-1 TGE inh -1, Mcl1-Bid inh 3, Mcl1-Noxa inh 61*, Bim-Mcl-1 1 and Bcl-xL primary 5.
`CCOc1ccc(/C=C2\SC(=S)N(N3C(=O)C4CC4C3=O)C2=O)cc1` (centres undefined) gave MCL1-BIM inh 6, GLD-1 TGE inh 3, Mcl1-Bid inh -43, Mcl1-Noxa inh 12, Bim-Mcl-1 -1 and Bcl-xL primary 10.
Screening Cc1ccc(C(=O)OCC(=O)N2CCC(c3ccccc3)=N2)cc1 returned GLD-1 TGE inh 3.
Cc1cccc(NC(c2ccc(C)s2)c2ccc3ccc(C)nc3c2O)n1 (centres undefined) was read as MCL1-BIM inh 23, GLD-1 TGE inh 7, Mcl1-Bid inh 7, Mcl1-Noxa inh 67*, Bim-Mcl-1 -4 and Bcl-xL primary 14.
O=C(Nc1ccnn1C1CCN(Cc2ccn[nH]2)CC1)c1ccccc1 was read as MCL1-BIM inh 2, GLD-1 TGE inh 9 and Bcl-xL primary 3.
Screening CSc1ccccc1NC(=O)CN(C)CC(=O)Nc1ccc(N2CCOCC2)cc1 returned MCL1-BIM inh 5, GLD-1 TGE inh -3, Mcl1-Bid inh -23, Mcl1-Noxa inh 3, Bim-Mcl-1 48* and Bcl-xL primary 1.
Screening Cc1ccccc1OCc1nc2ccccc2c(=O)n1/N=C/c1cn[nH]c1-c1ccc(Br)cc1 returned MCL1-BIM inh -4, GLD-1 TGE inh 5, Mcl1-Bid inh -1, Mcl1-Noxa inh 13, Bim-Mcl-1 4 and Bcl-xL primary -2.
Screening CNc1sc(C(=O)c2cccs2)c(N)c1-c1nc2ccccc2s1 returned MCL1-BIM inh 6, GLD-1 TGE inh 19, Mcl1-Bid inh -26, Mcl1-Noxa inh 56*, Bim-Mcl-1 3 and Bcl-xL primary 12.
Screening COc1cc(NC(=O)CSc2nccc(C)n2)c(C(=O)O)cc1OC returned MCL1-BIM inh 6, GLD-1 TGE inh -4, Mcl1-Bid inh -9, Mcl1-Noxa inh 7, Bim-Mcl-1 -5 and Bcl-xL primary 7.
For Cc1cc(NC(=O)c2noc3c2CCc2ccccc2-3)no1 the results were MCL1-BIM inh -1, GLD-1 TGE inh 0, Mcl1-Bid inh 67*, Mcl1-Noxa inh 41, Bim-Mcl-1 0 and Bcl-xL primary 2.
Screening COc1ccc(-c2csc(Nc3ccc(S(=O)(=O)Nc4cc(C)on4)cc3)n2)cc1C returned MCL1-BIM inh -4, GLD-1 TGE inh 11, Mcl1-Bid inh -30, Mcl1-Noxa inh 51*, Bim-Mcl-1 0 and Bcl-xL primary 4.
Screening Cc1ccc2c(C(=O)CN3CCC(C(N)=O)CC3)c(C)[nH]c2c1 returned MCL1-BIM inh -9, GLD-1 TGE inh 0 and Bcl-xL primary -8.
`CCOc1ccc(C(=O)C[n+]2cccc3cc(C)ccc32)cc1` gave MCL1-BIM inh 45*, GLD-1 TGE inh -29 and Bcl-xL primary 35*.
Screening CCN(C(=O)c1cn(C)c(=O)c2ccccc12)c1ccccc1F returned MCL1-BIM inh 2, GLD-1 TGE inh 2 and Bcl-xL primary 4.
For C#CCOCCOCCOCCNc1nc(N2CCN(C(=O)[C@H]([C@@H](C)CC)n3cc([C@@H](N)CO)nn3)CC2)nc(N2CCN(C(=O)[C@H]([C@@H](C)CC)n3cc([C@@H](N)CC(C)C)nn3)CC2)n1 the results were MCL1-BIM inh 43*, GLD-1 TGE inh 21, Mcl1-Bid inh 56*, Mcl1-Noxa inh 23, Bim-Mcl-1 -2 and Bcl-xL primary 43*.
COC(=O)/C(=C/c1ccco1)NC(=O)c1ccc(Br)o1 was read as MCL1-BIM inh 13, GLD-1 TGE inh 3, Mcl1-Bid inh -28, Mcl1-Noxa inh 3, Bim-Mcl-1 -1 and Bcl-xL primary 9.
C=CCc1cc(Cl)ccc1OCCNCCCOC was read as MCL1-BIM inh 10, GLD-1 TGE inh 6, Mcl1-Bid inh 18, Mcl1-Noxa inh 26, Bim-Mcl-1 0 and Bcl-xL primary 8.
Screening Cc1ccc2sc(NNC(=O)c3cc(=O)c4ccccc4o3)nc2c1C returned MCL1-BIM inh 15, GLD-1 TGE inh 0, Mcl1-Bid inh -25, Mcl1-Noxa inh 66*, Bim-Mcl-1 1 and Bcl-xL primary 2.
`CCCn1nc([N+](=O)[O-])c(C(C#N)c2nc3ccccc3o2)c(Cl)c1=O` (centres undefined) gave MCL1-BIM inh 27, GLD-1 TGE inh 2, Mcl1-Bid inh 31, Mcl1-Noxa inh 60*, Bim-Mcl-1 1 and Bcl-xL primary 21.
